Experimental data reported in PubChem BioAssay.
Unmarked numbers belong to inactive results. No rule for the calls is given here. Non-standard residues stand in square brackets, D forms with d. Residues, ends and D or L forms follow the SMILES beside them. Orn = NCCC[CH](N)C(=O)O

The compounds below were run on Aerobactin synthetase IucA (Klebsiella pneumoniae hvKP1) (assay: IucA enzyme inhibition, primary screen, biochemical, Spectrum library (AID 1346200;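 also: 100% = wells without compound and 0% = wells lacking enzyme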)). Conditions: malachite green pyrophosphate, A620, at 8 µM, stronger effect = lower value.

Q: `COc1cc(CNC(=O)CCCC/C=C/C(C)C)ccc1O` was tested. Which activity remaining did it give?
A: 109%

Q: How did the activity remaining turn out when `COc1ccc2c(c1)OC1(O)COc3cc(OC)c(OC)cc3C1=C2` (centres undefined) was run?
A: 107%

Q: Which activity remaining does the source give for `C[C@H]1COC2=C1C(=O)C(=O)c1c2ccc2c1CCCC2(C)C` here?
A: 106%

Q: `CC[C@H](CCC(C)[C@H]1CCC2C3CCC4C[C@@H](O)CC[C@]4(C)C3CC[C@@]21C)C(C)C` (some centres undefined) was tested. Which activity remaining did it give?
A: 102%

Q: With `O=C(Oc1cc(O)cc2c1C[C@@H](OC(=O)c1cc(O)c(O)c(O)c1)[C@@H](c1cc(O)c(O)c(O)c1)O2)c1cc(O)c(O)c(O)c1` as the compound, how does the activity remaining read?
A: 122%

Q: With `CC(=O)Oc1c(C)c(C)c2c(c1C)CCC(C)(CCCC(C)CCCC(C)CCCC(C)C)O2` (centres undefined) as the compound, how does the activity remaining read?
A: 96.6%

Q: For `Nc1cc(-c2ccncc2)c[nH]c1=O`, which activity remaining is on record?
A: 122%

Q: Which activity remaining does the source give for `C[C@@H]1CC[C@@]23CCC4(C)[C@@](C=CC5[C@@]6(C)CC[C@H](O)C(C)(C)C6CC[C@]54C)(OC2=O)C3[C@H]1C` (some centres undefined) here?
A: 99.4%

Q: With `CC(C)CC1NC(=O)C(CCCN)NC(=O)C(C(C)C)NC(=O)C(Cc2ccc(O)cc2)NC(=O)C(CCC(=O)O)NC(=O)C(CC(=O)O)NC(=O)C(Cc2ccccc2)NC(=O)C(Cc2ccccc2)NC(=O)C2CCCN2C(=O)C(Cc2ccccc2)NC1=O` (centres undefined) (cyclo(DEYV[Orn]LFPFF); configuration not given here) as the compound, how does the activity remaining read?
A: 113%

Q: For `CC(=O)O[C@@H]1CC2C(C)(CC[C@H](O)C2(C)C)C2CC[C@]3(C)C(=CC(=O)O[C@H]3c3ccoc3)C21C` (some centres undefined), which activity remaining is on record?
A: 95.5%

Q: `CC[C@]12C=CCN3CC[C@@]4(c5ccc(OC)cc5N(C)C4[C@@](O)(C(=O)OC)[C@@H]1OC(C)=O)[C@@H]32` (some centres undefined) was tested. Which activity remaining did it give?
A: 112%

Q: How did the activity remaining turn out when `C/C=C1\[C@H]2C=C(C)C[C@]1(N)c1ccc(=O)[nH]c1C2` was run?
A: 122%

Q: Which activity remaining does the source give for `Cc1coc2c1C(=O)C(=O)c1c-2ccc2c1CCCC2(C)C` here?
A: 103%

Q: Which activity remaining does the source give for `CC(=O)C1CCC2C3CC(=O)C4=CC(=O)CCC4(C)C3CCC12C` (centres undefined) here?
A: 98.9%

Q: `OC1C(O)C(O)C(O)C(O)C1O` (centres undefined) was tested. Which activity remaining did it give?
A: 103%

Q: `CC1=C2[C@H]([C@@H](C)CC[C@@H]2/C=C(\C)C(=O)O)[C@@H](O)C1` was tested. Which activity remaining did it give?
A: 116%

Q: `COc1ccc(-c2cc(=O)c3c(OC)c(OC)c(OC)c(OC)c3o2)cc1OC` was tested. Which activity remaining did it give?
A: 122%

Q: `CC1(C)S[C@@H]2[C@H](NC(=O)Cc3ccccc3)C(=O)N2[C@H]1C(=O)O` was tested. Which activity remaining did it give?
A: 111%

Q: How did the activity remaining turn out when `COc1ccc([C@@H]2CC(=O)c3c(O)cc(O[C@@H]4O[C@H](CO[C@H]5O[C@@H](C)[C@H](O)[C@@H](O)[C@H]5O)[C@@H](O)[C@H](O)[C@H]4O)cc3O2)cc1O` was run?
A: 102%

Q: How did the activity remaining turn out when `CC1(C)O[C@H]2[C@H](O)C[C@](O)(C(N)=O)C[C@H]2O1` was run?
A: 109%

Q: How did the activity remaining turn out when `COc1cc(C(=O)NCc2ccc(OCCN(C)C)cc2)cc(OC)c1OC` was run?
A: 114%

Q: With `CC(Cc1cccc(C(F)(F)F)c1)NCCOC(=O)c1ccccc1` (centres undefined) as the compound, how does the activity remaining read?
A: 98.2%

Q: How did the activity remaining turn out when `COc1ccnc(CS(=O)c2nc3ccc(OC(F)F)cc3[nH]2)c1OC` (centres undefined) was run?
A: 127%

Q: Which activity remaining does the source give for `Oc1ccc(Cl)c2cccnc12` here?
A: 121%

Q: For `O=C1c2ccc(O)c(O)c2C(=O)c2c(O)ccc(O)c21`, which activity remaining is on record?
A: 125%

Q: Which activity remaining does the source give for `CC(=O)O[C@@H]1C[C@@]23C[C@@]24CC[C@H](O[C@@H]2OC[C@@H](O)[C@H](O)[C@H]2O)C(C)(C)C4CCC3[C@]2(C)C[C@@H]3OC4(C[C@@H](C)[C@@H]3[C@@]12C)O[C@H](O)[C@]1(C)O[C@H]41` (some centres undefined) here?
A: 87.7%

Q: With `COc1ccc(-c2cc(=O)c3c(O)c(OC)c(O[C@H]4O[C@H](CO[C@@H]5O[C@@H](C)[C@H](O)[C@@H](O)[C@H]5O)[C@@H](O)[C@H](O)[C@H]4O)cc3o2)cc1` as the compound, how does the activity remaining read?
A: 109%

Q: How did the activity remaining turn out when `Cc1nnc(NS(=O)(=O)c2ccc(N)cc2)s1` was run?
A: 113%

Q: `CCCc1nc(C(C)(C)O)c(C(=O)OCc2oc(=O)oc2C)n1Cc1ccc(-c2ccccc2-c2nn[nH]n2)cc1` was tested. Which activity remaining did it give?
A: 121%

Q: For `CC(=O)O[C@@H]1CC2C(C)(C)C(=O)[C@@H]3O[C@@H]3[C@]2(C)C2CC[C@]3(C)C(=CC(=O)O[C@H]3c3ccoc3)[C@@]21C` (some centres undefined), which activity remaining is on record?
A: 99.4%

Q: For `C=C[C@@](C)(O)CCC1C(=C)CCC2[C@@](C)(CO)CCC[C@]12C` (some centres undefined), which activity remaining is on record?
A: 117%

Q: With `O=C(N[C@@H](CO)[C@H](O)c1ccc([N+](=O)[O-])cc1)C(Cl)Cl` as the compound, how does the activity remaining read?
A: 114%

Q: For `C=CC(C1=CC(=O)C(OC)=CC1=O)c1ccc(OC)cc1` (centres undefined), which activity remaining is on record?
A: 109%

Q: Which activity remaining does the source give for `CC(C)(Sc1cc(C(C)(C)C)c(O)c(C(C)(C)C)c1)Sc1cc(C(C)(C)C)c(O)c(C(C)(C)C)c1` here?
A: 89.7%

Q: How did the activity remaining turn out when `CC(=O)O[C@H]1CC[C@@]2(C)C(C[C@@H](OC(C)=O)[C@@]3(C)C4=CC(=O)O[C@@H](c5ccoc5)[C@]4(C)CCC23)C1(C)C` (some centres undefined) was run?
A: 89.5%

Q: `C/C1=C/CC(C)(C)/C=C/C/C(C)=C/CC1` was tested. Which activity remaining did it give?
A: 122%

Q: Which activity remaining does the source give for `COc1cc(OC)c2c(=O)c(-c3ccccc3)coc2c1` here?
A: 110%

Q: How did the activity remaining turn out when `COc1cc2c(cc1OC)C1(O)C(=O)c3ccc(O)c(C(=O)O)c3OC1CO2` (centres undefined) was run?
A: 117%

Q: For `Cc1c(C)c2c(c(C)c1O)CCC(C)(CCCC(C)CCCC(C)CCCC(C)C)O2` (centres undefined), which activity remaining is on record?
A: 105%
